Measurements reported in PubChem BioAssay AID1529 (NMMLSC, 2009).
About 4,200 (1.4%) of roughly 290,000 compounds were called active.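 The calls were made as follows: active = binding response more than 3 SD above or below the average of its plate-row segment, actives on both sides; inconclusive = wells at one plate position flagged as instrument error; inactive = the rest.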 The list comes from a sample in which actives are over-represented; it also holds similar structures and randomly drawn compounds.

What follows are molecules tested against Mitogen-activated protein kinase kinase kinase 3 (Homo sapiens) (UniProt Q99759) (assay: modulators of MEKK3-MEK5 PB1 binding, primary screen, biochemical, wildtype MEKK3, multiplex bead flow cytometry, Alexa488-MEK5 (AID 1529;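 also: Alexa488 bead fluorescence after subtracting the streptavidin-only scavenger bead signal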)). Conditions: bead-based flow cytometry, Alexa488-MEK5 binding to MEKK3; at 10 µM; actives lie on both sides; 0 = blocked by unlabeled MEK5, 100 = vehicle.
Chain of Mitogen-activated protein kinase kinase kinase 3 (Homo sapiens) (Q99759 whole entry, looked up): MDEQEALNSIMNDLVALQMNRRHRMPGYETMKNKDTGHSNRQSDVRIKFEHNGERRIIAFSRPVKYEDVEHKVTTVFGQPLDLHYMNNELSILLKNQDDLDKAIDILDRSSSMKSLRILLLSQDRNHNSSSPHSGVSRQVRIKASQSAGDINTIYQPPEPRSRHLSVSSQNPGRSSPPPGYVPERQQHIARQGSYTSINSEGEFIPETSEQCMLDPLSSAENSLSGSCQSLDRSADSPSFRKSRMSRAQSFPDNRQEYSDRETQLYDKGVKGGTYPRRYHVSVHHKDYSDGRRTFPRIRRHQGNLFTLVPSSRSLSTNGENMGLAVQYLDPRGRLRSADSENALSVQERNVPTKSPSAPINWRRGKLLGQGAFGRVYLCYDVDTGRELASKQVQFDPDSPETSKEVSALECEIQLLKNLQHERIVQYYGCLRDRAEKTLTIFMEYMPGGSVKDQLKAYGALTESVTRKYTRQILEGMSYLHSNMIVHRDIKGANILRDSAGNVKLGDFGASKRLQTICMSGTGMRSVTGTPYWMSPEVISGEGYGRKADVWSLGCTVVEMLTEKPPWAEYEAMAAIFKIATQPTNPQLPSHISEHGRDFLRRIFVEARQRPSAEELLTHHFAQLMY

Binding response (% of control), inactive:
CC(=O)Nc1ccc(S(=O)(=O)N2CCC(C(=O)NC3CC3)CC2)cc1 104%
Cn1nnnc1NCc1ccc(Cl)c(Cl)c1 105%
Cc1ccccc1NC(=O)N1CCCC1C(=O)NCc1ccccc1 (centres undefined) 114%
COc1ccc(OCC(=O)NNC(=O)c2cccc(C)c2)cc1 103%
COc1cccc(NC(=O)COc2cc(C)cc3oc(=O)cc(C)c23)c1 103%
CCc1nnc(SCc2cccc(F)c2)nc1CC 101%
CCCCC(CC)CNCc1cccn1CCN1CCOCC1 (centres undefined) 100%
COc1ccc(S(=O)(=O)N(C)CC(=O)N2CCCC2)cc1 101%
COc1cccc(NC(=O)CCc2nnc3ccc(N4CCC(C)CC4)nn23)c1 98%
COc1ccccc1N1CCN(c2nc(C)cc(=O)[nH]2)CC1 104%
Cc1nc(SCC(=O)NC2CCCC2)[nH]c(=O)c1C 101%
O=C(CCS(=O)(=O)c1ccc(Br)cc1)NCCc1ccc(Cl)cc1 105%
COc1ccc(S(=O)(=O)Nc2ccccc2C(=O)N2CCCC2)cc1C 104%
CCOC(=O)C1CCN(C(=O)CN2C(=O)c3cccnc3Oc3ccc(C)cc32)CC1 103%
COc1ccc(NC(=O)CS(=O)(=O)c2ccccc2)cc1 105%
Cc1c(Cl)cccc1NC(=O)[C@@]1(CC(=O)O)CC(/C=C/c2ccccc2)=NO1 96%
CCOc1ccc(NC(=O)C2CCN(C(=O)N3CCOc4ccccc43)CC2)cc1 103%
O=C(COc1ccccc1Cl)Nc1ccc(C(=O)c2ccc(C(=O)O)cc2)cc1 104%
N#C/C(=C\c1ccccc1C(F)(F)F)C(=O)Nc1ccccc1F 97%
Cc1ccc(OCC(=O)NCCCNC(=O)c2cccnc2)cc1C 99%
Cc1cc(C)cc(NC(=O)NCc2ccccn2)c1 101%
C=CCSc1nnc2c(n1)-c1cccc3cccc-2c13 104%
Cc1[nH]c(=O)c(C(=O)/C=C/c2ccccc2)c2c1CCCC2 107%
CCCCC1(C(=O)OCC)NC(c2ccc(O)cc2)C2C(=O)N(c3ccccc3)C(=O)C21 (centres undefined) 104%
CCOC(=O)c1ccccc1NC(=O)c1c(N)n(C)c(=O)[nH]c1=O 103%
O=C(CCNS(=O)(=O)c1cccs1)N1CCN(c2ccc(F)cc2)CC1 102%
NS(=O)(=O)c1ccc(-c2ccc(/C=C3\SC(=O)NC3=O)o2)cc1 100%
COc1cc(/C=N/NC(=O)Cc2ccccc2)cc(OC)c1OC 98%
Cc1ccc(-n2nc(C)c(/C=N/NC(=O)c3cccs3)c2Cl)cc1 106%
Cc1ccc(C(=O)N2CCN(C(=O)N3CCOCC3)CC2)cc1 107%
CCOc1ccc(NC(=O)C/C(C)=N/NC(=O)Cc2cccs2)cc1 99%
CSCCC(Nc1ccc(S(=O)(=O)N2CCOCC2)cc1[N+](=O)[O-])C(=O)OCC(=O)N(C(C)C)C(C)C (centres undefined) 98%
O=Cc1ccc(Oc2cccc(C(F)(F)F)c2)nc1 98%
CN(CC(=O)Nc1ccc(F)cc1)C(=O)c1ccc(-c2ccc(Cl)cc2)o1 105%
CC(CN1CCOCC1)OC(=O)c1ccc(C(C)(C)C)cc1 (centres undefined) 106%
CN(C(=O)c1cc2c(=O)n3ccccc3nc2s1)C1CCCCC1 100%
Cc1cccc(OCC(=O)Nc2ccc(C(=O)O)cc2NC(=O)COc2cccc(C)c2)c1 105%
c1ccc(-c2nnc(SCc3nc4ccccc4[nH]3)o2)cc1 98%
CCn1c(=S)sc2c(=O)n(CC(=O)Nc3cccc(Br)c3)c(C)nc21 102%
COC(C[C@@H]1O[C@@H]1C(=O)[C@H](C)OCc1ccccc1)OC 98%
Cc1cc(=O)oc2c3c(cc(OCC(=O)N[C@H](C(=O)O)c4ccccc4)c12)OC(C)(C)CC3 97%
COc1ccc(C(=O)NCc2nnc(SCC(=O)Nc3cccc(OC)c3)o2)cc1 102%
O=C(Nc1ccc2c(c1)CCC2)c1ccc(Br)s1 86%
COc1cc(NC(=O)C2CCN(c3cnccn3)CC2)cc(OC)c1 102%
Cc1cc(=O)oc2cc(OC(C)C(=O)NCCc3ccc(S(N)(=O)=O)cc3)ccc12 (centres undefined) 100%
COc1cccc(NC(=O)CN(C)C(=O)Cc2ccc(Cl)cc2Cl)c1 106%

Binding response (% of control), active:
O=C(c1cnn(-c2ccc(Cl)cc2)c1)c1ccccc1O 129%
Cn1c(SCc2nc3ccccc3s2)nnc1-c1ccc2c(c1)OCO2 19% [inhibitor]
Cc1ccc(C(=O)NC(=S)Nc2ccc3[nH]c(=O)[nH]c3c2)cc1C 145%
Cc1ccccc1-c1ccc(Nc2ccc(C(=O)N3CCOCC3)cc2)nn1 79% [inhibitor]
COc1ccccc1N1CCN(CCCCOc2ccc(F)cc2)CC1 124%
COc1cccc(Nc2ncccc2C(=O)O)c1 3% [inhibitor]
CC(C)CC(=O)NC(=S)NCc1ccccc1 141%
O=C(O)CC(Cc1ccccc1)C(=O)Nc1ccc([N+](=O)[O-])cc1 (centres undefined) 128%
COc1ccc(C(=O)C[n+]2ccc(C)cc2)cc1 134%
CCC(=C/c1sc2ccc3ccccc3c2[n+]1C)/C=C1\Sc2ccc3ccccc3c2N1C 23% [inhibitor]
C/C(CC(=O)NC(C)(C)C)=N\NC(=O)c1ccco1 140%
Cc1noc(C)c1S(=O)(=O)N(C)Cc1ccccc1 3% [inhibitor]
O=C(Cc1cccc2ccccc12)Nc1ccc2oc(-c3ccccc3)nc2c1 129%
